Hits are enriched below; roughly 3.4% of the tested compounds scored in any of these assays.
FBW7 act: human FBW7 E3 ligase activation, primary screen | Q969H0 | AlphaScreen FBW7–phospho-cyclin E peptide binding, activator screen | normalized activity (activation), % at 26.1 µM | actives 0.13% (n = 650,000); in the data active = normalized activity above about 1.9%;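 also: purified mutant Fbw7 with reduced substrate affinity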
GPR151 ag: activates the human receptor GPR151; PathHunter beta-arrestin GPR151 cells, luminescence; activation, % at 11.2 µM; actives 1% (n = 650,000); in the data active = activation above about 4.9%;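 also: 0% = median of compound wells and 100% = cells with positive control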
MITF primary: inhibitors of human MITF; inhibition, % at 2.6 µM; actives 0.91% (n = 650,000); AlphaScreen MITF homodimerization, bead proximity signal; AID 1259374; O75030; in the data active = inhibition above about 50%;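 also: 0% = vehicle wells with protein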
TEAD-YAP inh: TEAD-YAP interaction inhibition; AID 1259422; HEK-TIYL cells, TEAD-Gal4/YAP UAS-luciferase luminescence; inhibition, % at 9.12 µM; actives 1.4% (n = 640,000); in the data active = inhibition above about 32%;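 also: 0% = median of test compound wells and 100% = reference inhibitor wells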
GPR151 confirm: human GPR151 activation, confirmation screen | shares compounds with GPR151 ag | GPR151 PathHunter beta-arrestin cells, luminescence, 90 min; % of EA-reagent control over plate median | activation, % at 11.2 µM | 6,700 tested, under 10 active;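 active = mean percent activation across replicates above the confirmation screen cutoff of 4.91%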
GPR119 counter: counter-screen for GPR151 activators: effect on human GPR119 | shares compounds with GPR151 ag | GPR119 PathHunter beta-arrestin cells, luminescence, 90 min; 0 = compound-well median, 100 = enzyme-acceptor control | activation, % at 11.2 µM | actives 0.3% (n = 6,700) | AID 1508611;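 active = mean percent activation in the counterscreen above 29.09%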;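 also: counterscreen on off-target GPR119 to flag nonselective hits from the GPR151 activator screen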
Target sequence (Q8TDV5 whole entry, looked up): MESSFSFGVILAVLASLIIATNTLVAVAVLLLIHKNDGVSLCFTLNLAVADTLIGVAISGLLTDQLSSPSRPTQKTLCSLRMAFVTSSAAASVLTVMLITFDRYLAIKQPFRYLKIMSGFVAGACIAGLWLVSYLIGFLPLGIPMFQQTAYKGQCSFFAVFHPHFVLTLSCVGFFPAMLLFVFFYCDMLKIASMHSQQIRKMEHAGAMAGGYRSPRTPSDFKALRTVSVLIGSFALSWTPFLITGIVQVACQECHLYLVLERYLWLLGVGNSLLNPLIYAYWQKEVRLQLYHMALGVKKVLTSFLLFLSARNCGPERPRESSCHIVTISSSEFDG
An asterisk follows results filed as active; nt = not tested or not shown.

SMILES | FBW7 act | GPR151 ag | MITF primary | TEAD-YAP inh | GPR151 confirm | GPR119 counter
COc1ccc2c(ccn3cc4c(c(=O)n(C)c(=O)n4C)c23)c1 | 0.2 | 3.8 | -2.9 | 8.3 | nt | nt
CCc1cccc(CC)c1NC(=O)CCCC(=O)O | 0.9 | 6.6* | 9.1 | 3.0 | -0.1 | 0.1
COc1ccc2c(c1)O[C@H](c1ccc3c(c1)OCO3)C(OC(=O)NCc1ccc3c(c1)OCO3)C2=O (some centres undefined) | 0.2 | 10.1* | 3.2 | nt | 0.6 | 1.0
COc1cc2nc(NCCCOC(C)C)n3nc(-c4cccnc4)nc3c2cc1OC | 0.1 | 5.2* | 1.4 | 9.8 | -0.2 | -8.6
CCOC(=O)C1C(=O)CC(C)(O)C(C(=O)OCC)C1c1ccc2c(c1)OCO2 (centres undefined) | 0.2 | 5.1* | -1.5 | -3.0 | -0.7 | -6.1
COCCCNC(=O)CN1C(=O)C(C(C)C)Oc2ccc(C)cc21 (centres undefined) | 0.0 | 6.1* | 2.5 | 4.0 | 0.4 | 12.8
COC(=O)CCN1C(=O)/C(=C\c2ccc3c(c2)OCO3)SC1=S | 0.0 | -0.3 | 3.4 | 9.7 | nt | nt
COc1ccc(C(=O)NC(C)c2nnc(SCC(=O)Nc3ccccc3)n2C)cc1 (centres undefined) | -0.2 | 9.6* | 0.0 | 10.9 | 0.9 | 2.6
CC(Oc1ccc(Br)cc1)C(=O)Nc1ccc(C(N)=O)cc1 (centres undefined) | -0.3 | 5.7* | -7.4 | 8.3 | -0.2 | -2.0
O=C(O)c1cccc(-n2cc(-c3cc(F)cc(F)c3)cn2)c1 | 0.1 | 7.2* | 10.5 | -48.5 | 0.0 | -2.3
O=C(Cc1c(F)cccc1Cl)N1CCn2c(CO)nnc2C1 | -0.1 | -0.1 | 1.4 | -4.2 | nt | nt
COc1ccc(NC(=O)CNC(=O)c2cccc(C)c2)cc1 | -0.1 | 8.1* | -4.9 | -7.7 | 0.6 | 4.5
CC(=O)OCCNc1cc(SCCCc2ccccc2)c2nonc2c1[N+](=O)[O-] | 0.0 | 0.2 | -3.3 | 16.8 | nt | nt
CC(C)C(=O)Nc1cccc(C(=O)N2CCCc3ccccc32)c1 | 0.2 | 6.5* | 17.7 | 9.8 | 0.7 | -1.5
Cc1ccccc1NC(=O)Nc1ccnn1C1CCN(C(C)CCn2cccn2)CC1 (centres undefined) | -0.1 | -0.5 | 2.4 | -0.8 | nt | nt
Cc1ccc(S(=O)(=O)Nc2ccc(Cl)c([N+](=O)[O-])c2)cc1 | 0.0 | 6.3* | 12.4 | -8.7 | -1.1 | 1.9
COc1ccc(NC(=O)CCCCCN2C(=O)c3cccc([N+](=O)[O-])c3C2=O)c(OC)c1 | 0.1 | 7.9* | 14.3 | 2.7 | 1.4 | 12.4
